Consider 78 compounds from PubChem BioAssay AID492998 (Southern Research Specialized Biocontainment Screening …, 2010).

Screen size: about 2,300 compounds; about 550 (24%) were called active. The rule behind the calls is not given here. Only a sample is shown. Results with a measured potency or affinity are listed apart.

The assay is described as follows: Vero E6 cell cytotoxicity, dose response, cytotoxicity control for non-replicating M. tuberculosis project, secondary assay (AID 492998). The conditions noted are these: series mostly up to 20 µM.
`COc1ccc(C(CCNCc2ccc(OC(C)C)cc2)C(C)C)cc1` (stereo not drawn): the result was inactive.

Regarding `COc1ccc(C(C)NC(=O)CCc2ccccc2)cc1` (stereo not drawn), the compound was classed as inactive.

For the compound `CCOC(=O)CN1NC2(CCC(C)CC2)NC1=S` (stereo not drawn), the result was inactive.

`COc1ccc(COC(=O)CCNC(=O)c2ccc(Cl)cc2)cc1`: the compound was classed as inactive.

Regarding `COc1ccc(-c2[nH]ncc2CN2CCCCCCC2)c(OC)c1`, the compound was called inactive.

For `Sc1oc(-c2ccccc2)cc1C=Nc1ccccc1`, the result was inactive.

With `CCOC(=O)c1c(-c2ccccc2)csc1NC(=O)CCN1CCOCC1`, the compound was classed as inactive.

Turning to `CN1c2ccsc2/C(=N/Nc2ccccc2)CS1(=O)=O`, the call was inactive.

Take `CCOC(=O)CNC(=O)CNC(=O)c1nn(-c2ccc(OC)c(Cl)c2)c(=O)c2ccccc12`: the result was inactive.

Regarding `O=C(O)c1ccccc1C(=O)NNc1ccc(F)cc1`, the result was inactive.

Take `CCOC(=O)c1ccc(NC2=CC(=O)C(=O)c3ccccc32)cc1`: the compound was called inactive.

As to `CCOC(=O)COc1cc(O)c2c(=O)cc(-c3ccccc3)oc2c1`, the call was inactive.

On to `CCOC(=O)CCNC(=O)c1ccc2nc(C3CCCCC3)oc2c1`, for which the compound was called inactive.

As to `O=C(Nc1ccc(Cl)cn1)C1COc2ccccc2O1` (stereo not drawn), the outcome was inactive.

On to `COC(=O)COc1ccc2cc(-c3ccc(OC)cc3)c(=O)oc2c1`, for which the compound was called inactive.

With `COC(=O)CN(C#N)c1nc(N(C)C)nc(N(C)C)n1`, the outcome was inactive.

Consider `CC(/C=C/c1ccccc1F)=N\NC(=O)c1ccccc1`, for which the compound was classed as inactive.

Consider `Cc1ccc(NC(=S)C2=C(O)c3sccc3N(C)S2(=O)=O)cc1`, for which the compound was called inactive.

Take `Cc1ccc(OCC(=O)N2CCCc3ccccc32)cc1`: the compound was called inactive.

Consider `Cc1ccc(NC(=O)CO/N=C/c2ccc(N(C)C)cc2)cc1`, for which the result was inactive.

As for `Cc1ccc(C(=O)C=CNNC(=O)c2ccccc2)cc1`, the result was inactive.

Take `COc1ccc(C(=O)C=CNNC(=O)c2ccc(Cl)cc2)cc1`: the result was inactive.

As for `O=C(COc1ccc(F)cc1)Nc1ccc2c(c1)OCCO2`, the call was inactive.

As for `Cc1ccc(-n2cc(CNCCn3nc(C)cc3C)c(-c3ccc(F)cc3)n2)cc1`, the result was inactive.

For the compound `Cc1ccc(-n2cc(CNCCc3cscn3)c(-c3ccc(F)cc3)n2)cc1`, the compound was called inactive.

With `COc1ccc(OCc2n[nH]c(=S)o2)cc1`, the compound was classed as inactive.

On to `Cc1cccc(NC(=O)CO/N=C/c2ccc3c(c2)OCO3)c1`, for which the outcome was inactive.

For `CCc1nnc(NC(=O)CN2CCN(Cc3ccc(F)cc3)CC2)s1`, the outcome was inactive.

In the case of `COC(=O)COc1ccc2c(=O)c(-c3ccccc3)coc2c1`, the compound was called inactive.

Take `c1ccc2cc(OCCCn3ccnc3)ccc2c1`: the call was inactive.

As to `C=CCc1cc(Cl)ccc1OCCCn1ccnc1`, the compound was classed as inactive.

In the case of `CC(NC(=O)OCc1ccccc1)c1ccccc1` (stereo not drawn), the call was inactive.

On to `CC(CN1CCOCC1)OC(=O)c1ccc(Br)cc1` (stereo not drawn), for which the call was inactive.

On to `CCCCOc1ccc(NC(=O)CN2CCN(Cc3ccccc3)CC2)cc1`, for which the call was inactive.

Take `CC(CN1CCOCC1)OC(=O)c1ccc2c(c1)OCCO2` (stereo not drawn): the call was inactive.

Turning to `Cc1ccc(NC(CC(=O)c2ccccc2)C(=O)O)cc1Cl` (stereo not drawn), the result was inactive.

As to `COc1ccc(C(=O)CCN2CCCCCC2)cc1`, the result was inactive.

With `CC(C)COc1ccc(C(=O)CCN2CCCCC2)cc1`, the call was inactive.

Regarding `COc1ccc2cc(C(=O)NCc3ccccc3CN3CCCC3)ccc2c1`, the outcome was inactive.

In the case of `O=S(=O)(CCN1CCN(c2ccccn2)CC1)c1ccc(Cl)cc1Cl`, the compound was classed as inactive.

With `O=C(N[C@@H]1C[C@H]2CC[C@@H]1C2)c1ccco1`, the result was inactive.

In the case of `Cc1ccc(NCCC(=O)c2cccs2)cc1C`, the call was inactive.

With `O=C(OCn1nnc2ccccc2c1=O)c1ccc(N2CCOCC2)c([N+](=O)[O-])c1`, the compound was classed as inactive.

As to `CCOC(=O)C1=C(C)NC(=O)NC1c1ccc(-c2ccc(F)cc2)o1` (stereo not drawn), the compound was classed as inactive.

For `CCOC(=O)c1ccc(N=C2SC(C(=O)Nc3ccc(C(=O)O)cc3)CC(=O)N2Cc2cccs2)cc1` (stereo not drawn), the result was inactive.

Regarding `O=c1oc2ccccc2nc1/C=C(\O)c1ccc(Br)cc1`, the outcome was inactive.

Turning to `O=C(CCSc1ccccc1)N1CCCC1`, the outcome was inactive.

On to `O=C(CCN1CCCCCC1)c1ccccc1`, for which the compound was classed as inactive.

In the case of `Cc1nnc(N/N=C/c2ccc(Br)cc2)n1N`, the compound was classed as inactive.

On to `COCCSc1nnc(NC(=O)CCS(=O)(=O)Cc2ccccc2)s1`, for which the outcome was inactive.

In the case of `CCCCOc1ccc(CSCCN)cc1Cl`, the call was inactive.

As for `CC(=O)c1ccc(NC(=O)C(Cc2ccccc2)n2cccc2)cc1` (stereo not drawn), the outcome was inactive.

As for `Cc1ccccc1C(=O)NNc1ccc([N+](=O)[O-])cc1`, the call was inactive.

Consider `Cc1ccc(NC(=O)ON=C2CCCC2)cc1`, for which the outcome was inactive.

`Cc1cc(C)n(-c2ccc(C(=O)Oc3ccc4c(c3)OCO4)cc2)n1`: the outcome was inactive.

On to `CCN(CC)CCSc1nnc2c3cc(C)ccc3n(Cc3ccccc3)c2n1`, for which the outcome was inactive.

Regarding `Cc1c(C(=O)NNC(=O)c2csc(N3CCOCC3)n2)oc2ccccc12`, the outcome was inactive.

Consider `NC(=O)N/N=C/c1ccccc1OC(=O)c1cc2ccccc2oc1=O`, for which the outcome was inactive.

Turning to `CCC(C)(C)NC(=O)c1ccc(Br)o1`, the compound was classed as inactive.

Take `O=C(Nc1ccccc1)c1ccc(Br)o1`: the compound was classed as inactive.

Regarding `CC(C)(C)OC(=O)N/N=C\c1ccc(OC(=O)c2ccco2)cc1`, the result was inactive.

In the case of `CC1(c2nnc(-c3ccccc3)o2)CC(c2ccc(Cl)cc2)=NO1` (stereo not drawn), the outcome was inactive.

Take `Clc1ccc(OCCOCCN2CCc3ccccc3C2)c(Cl)c1`: the compound was called inactive.

Consider `COc1ccccc1/C=C/C=N/NC(=O)c1ccncc1`, for which the result was inactive.

Take `Cc1cc(C)n(-c2ccc(C(=O)OCC(=O)Nc3cc(Cl)ccc3[N+](=O)[O-])cc2)n1`: the compound was classed as inactive.

`Cc1ccc(CN2CC(C(=O)OCc3ccccc3Cl)CC2=O)cc1` (stereo not drawn): the compound was called inactive.

Regarding `Cc1ccc(C(=O)COC(=O)CCc2ccc(S(=O)(=O)N3CCCCC3)cc2)cc1`, the result was inactive.

Regarding `Cc1ccc(N2NC(=O)/C(=C/C=C/c3ccco3)C2=O)cc1C`, the compound was called inactive.

As to `Cc1ccc(OCCCCn2ccnc2)c(Cl)c1`, the compound was classed as inactive.

In the case of `CC1(C)Oc2ccc(NC(=O)C3COc4ccccc4O3)cc2O1` (stereo not drawn), the outcome was inactive.

As to `O=C(Oc1ccccc1Cl)c1ccc2c(=O)n3c(nc2c1)CCC3`, the call was inactive.

For the compound `CCOc1ncccc1C(=O)OCC(=O)N1CCc2ccccc21`, the compound was classed as inactive.

Turning to `C=CCOC(=O)c1ccc(-n2cnc(C)n2)nc1`, the compound was called inactive.

Turning to `O=C1CCC/C(=N/Nc2ccc(Cl)cc2)C1`, the compound was classed as inactive.

In the case of `CCc1nnc(N/N=C/c2c(F)cccc2Cl)n1N`, the compound was called inactive.

For the compound `CCc1ccc(Cc2cnc(NC(=O)C3=NCCN3)s2)cc1`, the outcome was inactive.

With `Cn1c(SCCOc2cccc(Cl)c2)nnc1-c1ccncc1`, the compound was called inactive.

`O=C(Oc1ccccc1)c1cccc(COC(=O)c2cnccn2)c1`: the call was inactive.
